Screens from PubChem BioAssay.
An excerpt weighted towards active compounds, which were near 12% of everything screened.
CHX counter – counter-screen for Shiga toxin inhibitors: cycloheximide protein synthesis inhibition; cell reporter, cycloheximide protein synthesis inhibition counterscreen; max response, %; actives 12% (n = 300,000); in the data active means max response mostly above about 13%, no sharp cut-off; inactive means mostly below about 14%; further: read at 38.3 µM for the half of the compounds with a filed dose; 0% is about no effect
Shiga toxin inh – blocks Shiga toxin action in Vero cells; Vero cells, Shiga toxin protein synthesis inhibition reporter; inhibition, % at 38.7 µM; actives 9.2% (n = 290,000); AID 2315; in the data active means inhibition mostly above about 28%, no sharp cut-off; inactive means mostly below about 43%; further: 0% is about no effect
Lassa entry inh – Lassa virus entry inhibition. Potency, µM (titrated, usually from 37.9 µM), for inactives: at the highest dose activity change, negative = inhibition, hits mostly inhibitors. actives 1.2% (n = 300,000). AID 540256. Lassa virus pseudotype entry inhibition, cell reporter; calls by dose curve; tested in HEK293 cells; further: potency means the concentration at half of the fitted maximal effect; on the % scale 0 is the no-effect control and ±100 the full control effect; nearly all actives have a fitted effect of over 50% in size
MARV entry inh – blocks Marburg virus binding to or entry into cells; Marburg virus pseudotyped entry inhibition, cell reporter; Potency, µM (titrated, usually from 37.8 µM), for inactives: top-dose activity change, negative = inhibition, hits mostly inhibitors; actives 1.8% (n = 300,000); AID 540276; calls by dose curve; tested in HEK293 cells; further: potency means the concentration at half of the fitted maximal effect; on the % scale 0 is the no-effect control and ±100 the full control effect
Starred values were filed as active, the others as inactive; ? = inconclusive; nt = no result given; + = active, no number; [ ] = dose if it differs, or a comment.

SMILES	CHX counter	Shiga toxin inh	Lassa entry inh	MARV entry inh
CC(C)c1ccc(NC(=O)C2CCN(C(=O)[C@@H]3Cc4ccccc4CN3)CC2)cc1	23*	46*	nt	nt
CC(C)c1ccc(NC(=S)N2CCN(S(=O)(=O)c3ccccc3)CC2)cc1	10	-18	?	-8%[46.1 µM]
O=C(/C=C/Nc1ccccc1Br)c1ccccn1	-7	-20	1.1µM*	?
CC1(C)NC(=O)N(CC(=O)OCC(=O)Nc2cc(S(=O)(=O)N3CCCCC3)ccc2Cl)C1=O	-3	-9	-4%	-16%
COc1ccc(-n2cnnc2SCC(=O)c2cc(C)n(Cc3cccs3)c2C)cc1	-4	-1	?	9%
COc1ccc(C)cc1NC(=O)Cn1cc(S(=O)(=O)N2CCC(C)CC2)c2ccccc2c1=O	nt	nt	-22%[46.1 µM]	?
O=C(O)c1c(NC(=O)N2CCOCC2)sc2c1CCCC2	13*	29	13%[46.1 µM]	?
C/C(=N/NS(=O)(=O)c1ccc(CC(C)C)cc1)c1ccncc1	-5	-5	nt	nt
CCCN(CCC)c1cc(Cl)nc(N)n1	-6	-3	-1%[46.1 µM]	1%[46.1 µM]
COc1ccc(/C=C/c2ccncc2)cc1OC	28*	57*	3%	10%
CN=C1NN=C(c2cc(C)n(-c3ccc(Cl)cc3)c2C)CS1	59*	136*	0%[46.1 µM]	?
Cc1ccc(NC(=O)CSc2nnc(-c3ccncc3)n2N)cc1C	3	23	0%	4%
Cc1ccc(F)cc1N=Cc1c(O)c2ccccc2oc1=O	-1	-17	nt	nt
Nc1c(C(=O)OCC2CCCO2)c2nc3ccccc3nc2n1-c1ccc2c(c1)OCCO2 (stereo not given)	35*	60*	11%	-6%
CCOC(=O)Nc1ccc(C)cc1Br	1	-2	2%	4%
CCOC(=O)c1sc(NC(=O)c2ccco2)c(C#N)c1C	-4	-14	0%	-2%
CC(C)Cn1c([N+](=O)[O-])nc2c1c(=O)[nH]c(=O)n2C	-2	2	7.1µM*	?
COC(=O)c1ccc(NC(=S)NCC2CC2)cc1	63*	97*	nt	nt
Cc1ccc(S(=O)(=O)N/N=C\c2cn(-c3ccccc3)nc2-c2ccccc2)cc1	20*	31	19%	-27%
COc1cccc(C(c2c(N)[nH]c(=S)[nH]c2=O)c2c(N)[nH]c(=S)[nH]c2=O)c1	-1	-7	-2%	1%[46.1 µM]
O=C1NC(=O)/C(=C\c2ccc(OCc3cccc(C(=O)O)c3)c(Cl)c2)N1	81*	161*	6.3µM*	?
Cc1ccc(-n2c(=O)c3c(c4cc(C)ccc4n3C)n(CC(=O)NCCC3=CCCCC3)c2=O)cc1	nt	nt	16%[46.1 µM]	nt
COc1ccc(NC(=O)C2CCC(=O)N2C(=O)OCc2ccccc2)cc1 (stereo not given)	-6	-4	22%[46.1 µM]	12%[46.1 µM]
Cc1nc2nc(-c3ccc(Cl)cc3)[nH]n2c(=O)c1C	5	38*	nt	3%
Cc1ccc(Cn2cc(/C=N/Nc3ccc([N+](=O)[O-])cn3)c3ccccc32)cc1	19*	+	-26%[46.1 µM]	?
SMILES	CHX counter	Shiga toxin inh	Lassa entry inh	MARV entry inh
Cc1cc(C)c(NC(=O)C2CCCO2)c(C)c1NC(=O)C1CCCO1 (stereo not given)	-5	2	-1%	14%[46.1 µM]
Nc1cc(N)nc(SCC(=O)Nc2ccc3c(c2)OCCCO3)n1	23*	41	16%	28%
N/C(=N\OC(=O)CSc1ccccc1)c1ccc([N+](=O)[O-])cc1	46*	67*	-5%	4%
Cc1ccccc1S(=O)(=O)Cc1ccc(C(=O)N(C)C2CCCCC2)o1	6	9	nt	nt
COc1ccc(Nc2nc3ccccc3s2)cc1	50*	71	?	?
CCOc1c(S(=O)(=O)NC2CC(C)(C)NC(C)(C)C2)ccc(Cl)c1Cl	1	-3	-25%[46.1 µM]	10µM*
N=c1n(CCN2CCCCC2)c2ccccc2n1CC(O)COc1ccc(Cl)cc1Cl (stereo not given)	nt	nt	?	5.6µM*
COc1ccc2cc3cc(C(=O)NC(C)C)oc3nc2c1	48*	75*	?	?
OC1(c2ccccc2)CCN(Cc2ccccc2)C2CCCCC21 (stereo not given)	-3	-2	?	8.9µM*
Nc1nnc(SCC(=O)Nc2cccc3ccccc23)s1	1	-4	13%	14%[46.1 µM]
Cc1cccc(Nc2nc3c(s2)CCCC3)c1	68*	122*	?	?
CCCCN(CCCC)S(=O)(=O)c1ccc(NC(=O)c2cccs2)cc1	-5	-8	?	18µM*
COc1ccccc1N(C)S(=O)(=O)c1ccc(C(=O)N(C)Cc2ccc(Cl)s2)cc1	nt	nt	11µM*	?
Cc1ccc(C2/C(=C(\O)c3ccc4c(c3)OCCO4)C(=O)C(=O)N2CCCN(C)C)o1 (stereo not given)	19*	28	nt	-5%
CCN(CCn1cccn1)C(=O)CCc1nnc(-c2ccc3c(c2)OCO3)o1	-1	41	24%	?
O=C1N=C(N2CCc3ccccc3C2)S/C1=C\c1cccc(O)c1	7	6	21µM*	24%
Cc1ccc(NC(=O)c2ccc3snnc3c2)cc1Cl	nt	nt	4%[46.1 µM]	?
O=C(CCN1C(=O)C2CCCCC2C1=O)N1CCN(S(=O)(=O)c2ccccc2)CC1 (stereo not given)	nt	nt	-1%	0%
O=C(NCc1ccccc1)C1CCN(S(=O)(=O)Cc2ccccc2)CC1	nt	nt	11%[46.1 µM]	-2%[46.1 µM]
Cc1ccc(C(=O)N2CCN(c3ccccn3)CC2)cc1Cl	-5	-3	-18%[46.1 µM]	-15%[46.1 µM]
C/C=C/c1ccc(OCC(=O)Nc2ccncc2)c(OC)c1	21*	39*	nt	nt
COc1ccc2nc(NC(=O)CSc3nnc(N)s3)sc2c1	4	13	4%	27%
O=C(NC(=S)Nc1ccc(N2CCOCC2)cc1)c1ccc(Cl)cc1	6	7	-2%	?
COc1ccccc1C(CNc1nc(C(F)(F)F)nc2ccccc12)N(C)C (stereo not given)	-4	-6	-27%[46.1 µM]	?
Cc1ccc(C)c(N2CCN(c3c(CN4CCCC4)c(=O)oc4ccccc34)CC2)c1	nt	nt	23%[46.1 µM]	?
SMILES	CHX counter	Shiga toxin inh	Lassa entry inh	MARV entry inh
c1csc(-c2cnc3ccccc3n2)c1	29*	75*	?	?
Cc1ccc2nc(NC(=O)CSc3[nH]c(=O)ncc3C)sc2c1	27*	16	9%[46.1 µM]	nt
COc1ccc2nc(N3CCC(O)CC3)c(C#N)cc2c1	36*	92	-12%	8%
CC(C)COc1ccc(C/C(N)=N/n2cnnc2)cc1	-2	3	?	1µM*
CCOCc1nnc(NC(=O)c2cc(OC)cc(OC)c2)s1	-2	-5	nt	nt
Cc1ccc(Nc2nc(N)c([N+](=O)[O-])c(N3CCCC(C)C3)n2)cc1C (stereo not given)	-1	-9	-6%	2.2µM*
CC(C)(C)C1CCC(C(=O)Nc2nccs2)CC1 (stereo not given)	15	47*	nt	nt
C/C(=N\Nc1ccc(C)c(Cl)c1)c1cccnc1	41*	89*	nt	nt
Oc1cccc2ccc(/C=C/c3c(F)cccc3Cl)nc12	53*	158*	18µM*	?
O=C(Nc1ccccc1)Nc1ccc(C(=O)N2CCOCC2)cc1	46*	62*	?	9%
O=C(NN=Cc1ccc([N+](=O)[O-])cc1)c1ccncc1	nt	nt	?	8%[46.1 µM]
Nc1nc(Cl)cc(Sc2ccc3ccccc3c2)n1	10	27	10µM*	-25%
